# Key:
# Test in all cases: DAPPL (digital affinity profiling via proximity ligation, sequencing); 10 mM Tris-HCl pH 7.5, 50 mM NaCl, 1 mM DTT, 4% glycerol, room temperature, 30 min; GST-TFs on glutathione beads, 16-mer random dsDNA library, 0.1% formaldehyde crosslink after washing; high values mean tight binding
# FLI1 = target: T1, FLI1 (Homo sapiens, UniProt Q01543 1-452); settings: protein: recombinant; tags: N-terminal GST; dsDNA, one strand shown
# T1 sequence: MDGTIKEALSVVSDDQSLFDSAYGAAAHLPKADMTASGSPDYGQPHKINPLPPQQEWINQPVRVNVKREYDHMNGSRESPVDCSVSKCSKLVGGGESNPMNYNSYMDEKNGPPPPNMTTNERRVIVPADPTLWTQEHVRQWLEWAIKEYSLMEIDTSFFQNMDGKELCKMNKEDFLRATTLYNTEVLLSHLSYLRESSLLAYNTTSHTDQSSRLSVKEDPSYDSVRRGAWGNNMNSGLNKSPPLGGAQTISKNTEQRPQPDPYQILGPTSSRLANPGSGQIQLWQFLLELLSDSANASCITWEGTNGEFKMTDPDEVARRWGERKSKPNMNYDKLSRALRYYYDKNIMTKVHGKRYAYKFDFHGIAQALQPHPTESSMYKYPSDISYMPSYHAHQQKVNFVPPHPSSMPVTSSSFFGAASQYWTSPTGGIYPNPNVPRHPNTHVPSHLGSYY
# In short: (§1)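 Binding signal is defined as a hexamer's read frequency for one factor over its frequency for the tag-only sample. To obtain reads, GST-fused human transcription factors were expressed in yeast, captured on glutathione beads, barcoded with DNA and pooled with that sample. Pools met 200 nmole of a 16-mer random double-stranded DNA library in Tris/NaCl/DTT/glycerol buffer for 30 min at room temperature before washing, 0.1% formaldehyde crosslinking, proximity ligation (BsaI/T4 ligase, 1 h, 37 °C), PCR and Illumina NextSeq500 sequencing.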
# ELK1 = target: T2, ELK1 (Homo sapiens, UniProt P19419 1-428); settings: protein: recombinant; tags: N-terminal GST; dsDNA, one strand shown
# T2 sequence: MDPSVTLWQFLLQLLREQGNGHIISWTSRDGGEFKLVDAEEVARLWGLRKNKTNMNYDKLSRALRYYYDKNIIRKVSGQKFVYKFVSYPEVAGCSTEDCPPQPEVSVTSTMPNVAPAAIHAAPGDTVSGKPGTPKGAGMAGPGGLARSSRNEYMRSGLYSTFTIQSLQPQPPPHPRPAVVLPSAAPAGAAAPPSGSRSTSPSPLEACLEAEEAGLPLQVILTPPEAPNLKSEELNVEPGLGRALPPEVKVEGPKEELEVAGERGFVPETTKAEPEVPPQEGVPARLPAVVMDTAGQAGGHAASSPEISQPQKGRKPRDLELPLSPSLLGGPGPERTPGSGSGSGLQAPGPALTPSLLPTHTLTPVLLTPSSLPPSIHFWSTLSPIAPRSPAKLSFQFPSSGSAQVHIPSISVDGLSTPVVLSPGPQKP
# In short: as §1
# GABPA = target: T3, GABPA (Homo sapiens, UniProt Q06546 1-454); settings: protein: recombinant; tags: N-terminal GST; dsDNA, one strand shown
# T3 sequence: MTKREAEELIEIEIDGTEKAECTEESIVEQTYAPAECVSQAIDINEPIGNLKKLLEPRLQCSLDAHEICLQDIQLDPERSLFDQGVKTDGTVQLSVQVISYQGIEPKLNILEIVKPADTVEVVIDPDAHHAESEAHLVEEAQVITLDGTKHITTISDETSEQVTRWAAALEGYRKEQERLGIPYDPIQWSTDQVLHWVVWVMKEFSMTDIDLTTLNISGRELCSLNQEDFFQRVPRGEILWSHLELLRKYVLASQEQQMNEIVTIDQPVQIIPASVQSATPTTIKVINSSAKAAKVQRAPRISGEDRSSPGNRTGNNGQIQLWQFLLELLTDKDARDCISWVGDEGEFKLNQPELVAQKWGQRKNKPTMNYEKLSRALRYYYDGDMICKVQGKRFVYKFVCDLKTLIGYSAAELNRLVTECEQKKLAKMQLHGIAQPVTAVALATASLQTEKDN
# In short: as §1
# ERG = target: T4, ERG (Homo sapiens, UniProt P11308 1-479); settings: protein: recombinant; tags: N-terminal GST; dsDNA, one strand shown
# T4 sequence: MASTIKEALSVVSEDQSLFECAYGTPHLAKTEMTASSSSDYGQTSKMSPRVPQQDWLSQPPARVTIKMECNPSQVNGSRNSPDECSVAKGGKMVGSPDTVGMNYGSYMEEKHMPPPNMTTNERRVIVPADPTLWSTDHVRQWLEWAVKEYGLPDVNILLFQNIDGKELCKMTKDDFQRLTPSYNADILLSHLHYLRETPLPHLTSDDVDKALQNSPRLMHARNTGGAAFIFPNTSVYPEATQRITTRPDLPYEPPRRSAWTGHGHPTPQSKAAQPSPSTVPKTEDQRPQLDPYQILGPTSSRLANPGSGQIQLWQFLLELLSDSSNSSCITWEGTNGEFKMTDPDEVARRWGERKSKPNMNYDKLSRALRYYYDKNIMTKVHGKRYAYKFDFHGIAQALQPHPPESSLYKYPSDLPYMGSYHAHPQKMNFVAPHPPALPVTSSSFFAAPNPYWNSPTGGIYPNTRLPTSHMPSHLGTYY
# In short: as §1
# ELF1 = ELF1 (Homo sapiens, UniProt P32519 1-619); settings: protein: recombinant; tags: N-terminal GST; dsDNA, one strand shown
# In short: as §1
# EHF = target: T5, EHF (Homo sapiens, UniProt Q9NZC4 1-300); settings: protein: recombinant; tags: N-terminal GST; dsDNA, one strand shown
# T5 sequence: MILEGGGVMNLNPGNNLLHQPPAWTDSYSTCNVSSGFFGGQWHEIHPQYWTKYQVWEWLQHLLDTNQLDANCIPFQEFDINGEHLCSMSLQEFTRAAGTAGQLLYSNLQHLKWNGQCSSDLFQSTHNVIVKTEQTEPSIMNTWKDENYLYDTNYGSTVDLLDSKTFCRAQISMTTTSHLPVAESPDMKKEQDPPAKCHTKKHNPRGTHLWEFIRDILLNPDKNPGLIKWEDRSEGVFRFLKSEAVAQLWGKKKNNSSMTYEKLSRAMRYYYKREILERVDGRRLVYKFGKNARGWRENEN
# In short: as §1
# SPI1 = SPI1 (Homo sapiens, UniProt P17947 1-270); settings: protein: recombinant; tags: N-terminal GST; dsDNA, one strand shown
# In short: as §1
# SPIB = SPIB (Homo sapiens, UniProt Q01892 1-262); settings: protein: recombinant; tags: N-terminal GST; dsDNA, one strand shown
# In short: as §1
# ELK3 = target: T6, ELK3 (Homo sapiens, UniProt P41970 1-407); settings: protein: recombinant; tags: N-terminal GST; dsDNA, one strand shown
# T6 sequence: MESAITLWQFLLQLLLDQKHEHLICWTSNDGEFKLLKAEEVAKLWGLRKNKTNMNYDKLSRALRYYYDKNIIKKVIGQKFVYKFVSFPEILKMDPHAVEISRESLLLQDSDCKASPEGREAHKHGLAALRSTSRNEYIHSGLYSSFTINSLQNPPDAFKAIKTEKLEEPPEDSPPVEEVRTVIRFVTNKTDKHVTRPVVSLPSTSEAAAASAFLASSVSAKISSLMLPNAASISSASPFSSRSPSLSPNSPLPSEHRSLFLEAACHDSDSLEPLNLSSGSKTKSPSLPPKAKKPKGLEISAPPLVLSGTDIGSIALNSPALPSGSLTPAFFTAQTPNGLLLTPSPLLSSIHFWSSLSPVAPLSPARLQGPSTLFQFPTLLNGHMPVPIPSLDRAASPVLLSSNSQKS
# In short: as §1
# FEV = target: T7, FEV (Homo sapiens, UniProt Q99581 1-238); settings: protein: recombinant; tags: N-terminal GST; dsDNA, one strand shown
# T7 sequence: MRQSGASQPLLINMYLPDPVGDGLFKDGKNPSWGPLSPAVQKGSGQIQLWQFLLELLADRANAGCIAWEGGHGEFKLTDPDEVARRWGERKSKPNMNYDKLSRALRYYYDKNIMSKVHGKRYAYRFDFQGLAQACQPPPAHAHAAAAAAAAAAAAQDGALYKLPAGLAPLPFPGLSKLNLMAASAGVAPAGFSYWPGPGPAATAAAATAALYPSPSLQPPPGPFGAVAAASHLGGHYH
# In short: as §1
# ETV5 = ETV5 (Homo sapiens, UniProt P41161 1-510); settings: protein: recombinant; tags: N-terminal GST; dsDNA, one strand shown
# In short: as §1
# HSF1 = HSF1 (Homo sapiens, UniProt Q00613 1-529); settings: protein: recombinant; tags: N-terminal GST; chain copies: 3; dsDNA, one strand shown
# In short: as §1
# SPIC = target: T8, SPIC (Homo sapiens, UniProt Q8N5J4 1-248); settings: protein: recombinant; tags: N-terminal GST; dsDNA, one strand shown
# T8 sequence: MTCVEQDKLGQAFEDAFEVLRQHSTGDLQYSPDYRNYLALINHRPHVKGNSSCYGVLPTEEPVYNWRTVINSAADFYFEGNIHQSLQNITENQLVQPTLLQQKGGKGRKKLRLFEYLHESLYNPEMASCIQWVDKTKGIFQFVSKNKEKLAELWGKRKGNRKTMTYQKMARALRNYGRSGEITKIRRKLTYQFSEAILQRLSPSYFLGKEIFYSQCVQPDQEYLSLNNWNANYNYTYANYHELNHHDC
# In short: as §1
# ELF4 = ELF4 (Homo sapiens, UniProt Q99607 1-663); settings: protein: recombinant; tags: N-terminal GST; dsDNA, one strand shown
# In short: as §1
# ELK4 = target: T9, ELK4 (Homo sapiens, UniProt P28324-2 1-405); settings: protein: recombinant; tags: N-terminal GST; dsDNA, one strand shown
# T9 sequence: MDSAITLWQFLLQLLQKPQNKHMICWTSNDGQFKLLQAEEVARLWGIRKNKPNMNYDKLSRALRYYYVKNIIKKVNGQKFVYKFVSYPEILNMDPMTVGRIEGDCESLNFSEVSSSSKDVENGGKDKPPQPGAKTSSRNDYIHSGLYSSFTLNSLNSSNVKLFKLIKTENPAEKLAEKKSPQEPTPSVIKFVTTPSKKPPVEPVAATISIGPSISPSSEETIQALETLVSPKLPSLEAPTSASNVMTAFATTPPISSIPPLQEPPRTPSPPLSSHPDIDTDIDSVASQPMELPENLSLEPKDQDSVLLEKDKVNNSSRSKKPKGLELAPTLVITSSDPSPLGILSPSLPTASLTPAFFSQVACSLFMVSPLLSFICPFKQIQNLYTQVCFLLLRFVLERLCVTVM
# In short: as §1
# ETV2 = target: T10, ETV2 (Homo sapiens, UniProt O00321 1-342); settings: protein: recombinant; tags: N-terminal GST; dsDNA, one strand shown
# T10 sequence: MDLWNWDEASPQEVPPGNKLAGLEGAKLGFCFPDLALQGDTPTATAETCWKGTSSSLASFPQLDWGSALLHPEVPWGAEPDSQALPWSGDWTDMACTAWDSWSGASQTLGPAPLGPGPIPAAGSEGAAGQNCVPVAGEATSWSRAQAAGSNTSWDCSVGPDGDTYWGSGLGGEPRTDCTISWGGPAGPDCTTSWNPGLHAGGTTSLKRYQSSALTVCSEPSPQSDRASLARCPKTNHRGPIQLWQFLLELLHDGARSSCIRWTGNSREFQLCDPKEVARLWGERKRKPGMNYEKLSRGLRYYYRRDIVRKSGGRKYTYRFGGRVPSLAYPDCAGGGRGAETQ
# In short: as §1
# ELF3 = target: T11, ELF3 (Homo sapiens, UniProt P78545 1-371); settings: protein: recombinant; tags: N-terminal GST; dsDNA, one strand shown
# T11 sequence: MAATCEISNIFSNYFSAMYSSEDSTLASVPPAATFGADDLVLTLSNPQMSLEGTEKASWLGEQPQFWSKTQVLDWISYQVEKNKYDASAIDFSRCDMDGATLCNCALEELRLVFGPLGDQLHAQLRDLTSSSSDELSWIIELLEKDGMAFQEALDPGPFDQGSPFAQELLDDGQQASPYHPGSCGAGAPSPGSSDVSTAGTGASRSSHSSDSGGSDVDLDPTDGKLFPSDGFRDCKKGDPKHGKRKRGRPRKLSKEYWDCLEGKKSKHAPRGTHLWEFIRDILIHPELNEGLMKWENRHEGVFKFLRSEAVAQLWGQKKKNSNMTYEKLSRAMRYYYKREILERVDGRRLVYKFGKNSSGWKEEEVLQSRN
# In short: as §1
# CRX = CRX (Homo sapiens, UniProt O43186 1-299); settings: protein: recombinant; tags: N-terminal GST; dsDNA, one strand shown
# In short: as §1
# ETV1 = ETV1 (Homo sapiens, UniProt P50549 1-477); settings: protein: recombinant; tags: N-terminal GST; dsDNA, one strand shown
# In short: as §1
# ELF4, sequence (Q99607 whole entry): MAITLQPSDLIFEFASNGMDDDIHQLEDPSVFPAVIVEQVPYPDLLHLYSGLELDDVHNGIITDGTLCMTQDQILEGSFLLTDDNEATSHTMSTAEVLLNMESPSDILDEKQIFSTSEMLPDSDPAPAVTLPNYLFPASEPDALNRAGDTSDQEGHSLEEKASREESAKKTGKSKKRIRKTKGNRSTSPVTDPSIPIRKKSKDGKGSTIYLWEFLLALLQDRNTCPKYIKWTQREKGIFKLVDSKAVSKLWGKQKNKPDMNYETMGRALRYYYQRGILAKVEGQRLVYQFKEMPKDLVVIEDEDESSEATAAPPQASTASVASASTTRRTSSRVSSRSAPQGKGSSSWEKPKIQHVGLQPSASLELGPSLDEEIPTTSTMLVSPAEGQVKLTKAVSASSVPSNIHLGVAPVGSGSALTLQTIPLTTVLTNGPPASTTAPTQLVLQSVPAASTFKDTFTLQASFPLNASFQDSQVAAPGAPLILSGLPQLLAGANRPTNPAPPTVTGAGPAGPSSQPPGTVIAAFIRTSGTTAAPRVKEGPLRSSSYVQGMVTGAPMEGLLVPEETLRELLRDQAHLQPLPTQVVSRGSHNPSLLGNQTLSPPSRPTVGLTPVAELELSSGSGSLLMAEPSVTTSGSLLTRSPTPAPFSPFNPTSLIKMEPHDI
# ETV5, sequence (P41161 whole entry): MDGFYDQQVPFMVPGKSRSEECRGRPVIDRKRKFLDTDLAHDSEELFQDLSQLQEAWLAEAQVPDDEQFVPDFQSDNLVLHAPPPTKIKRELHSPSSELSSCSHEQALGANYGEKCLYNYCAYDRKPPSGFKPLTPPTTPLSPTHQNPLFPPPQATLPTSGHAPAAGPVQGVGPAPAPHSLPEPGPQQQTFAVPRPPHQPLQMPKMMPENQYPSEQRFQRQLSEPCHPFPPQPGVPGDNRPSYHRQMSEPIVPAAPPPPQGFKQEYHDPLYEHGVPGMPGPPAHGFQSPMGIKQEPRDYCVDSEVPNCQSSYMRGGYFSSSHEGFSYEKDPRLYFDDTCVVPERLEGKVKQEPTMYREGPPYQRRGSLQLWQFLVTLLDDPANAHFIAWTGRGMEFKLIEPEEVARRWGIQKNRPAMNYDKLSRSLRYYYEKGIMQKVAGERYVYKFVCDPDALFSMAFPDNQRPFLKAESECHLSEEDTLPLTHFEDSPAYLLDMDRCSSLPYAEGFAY
# ETV1, sequence (P50549 whole entry): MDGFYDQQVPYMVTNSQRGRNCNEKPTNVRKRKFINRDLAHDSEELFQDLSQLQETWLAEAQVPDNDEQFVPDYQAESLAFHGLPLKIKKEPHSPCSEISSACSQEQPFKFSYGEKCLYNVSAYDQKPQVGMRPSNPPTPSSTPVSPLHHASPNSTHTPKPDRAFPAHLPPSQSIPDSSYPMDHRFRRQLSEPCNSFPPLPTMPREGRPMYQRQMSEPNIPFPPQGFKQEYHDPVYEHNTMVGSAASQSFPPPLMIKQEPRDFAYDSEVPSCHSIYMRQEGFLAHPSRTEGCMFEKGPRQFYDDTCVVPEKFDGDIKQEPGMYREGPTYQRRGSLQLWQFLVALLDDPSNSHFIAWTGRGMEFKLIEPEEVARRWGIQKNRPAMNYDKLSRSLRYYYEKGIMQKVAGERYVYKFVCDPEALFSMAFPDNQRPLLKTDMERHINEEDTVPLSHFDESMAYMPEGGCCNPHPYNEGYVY
# HSF1, sequence (Q00613 whole entry): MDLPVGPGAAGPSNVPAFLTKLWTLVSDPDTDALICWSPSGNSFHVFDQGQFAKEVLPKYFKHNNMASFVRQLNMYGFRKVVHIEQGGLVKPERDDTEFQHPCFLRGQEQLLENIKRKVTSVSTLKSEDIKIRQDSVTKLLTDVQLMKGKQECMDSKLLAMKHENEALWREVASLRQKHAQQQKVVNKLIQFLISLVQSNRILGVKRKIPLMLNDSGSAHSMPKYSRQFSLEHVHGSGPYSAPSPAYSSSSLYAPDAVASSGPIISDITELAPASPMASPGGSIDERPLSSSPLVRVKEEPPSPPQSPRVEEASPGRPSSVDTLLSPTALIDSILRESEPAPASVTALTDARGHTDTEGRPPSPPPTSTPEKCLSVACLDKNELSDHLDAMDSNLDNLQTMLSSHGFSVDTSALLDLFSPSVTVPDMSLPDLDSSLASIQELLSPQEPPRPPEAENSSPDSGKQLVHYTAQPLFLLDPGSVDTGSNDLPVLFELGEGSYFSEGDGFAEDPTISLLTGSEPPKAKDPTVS
# SPIB, sequence (Q01892 whole entry): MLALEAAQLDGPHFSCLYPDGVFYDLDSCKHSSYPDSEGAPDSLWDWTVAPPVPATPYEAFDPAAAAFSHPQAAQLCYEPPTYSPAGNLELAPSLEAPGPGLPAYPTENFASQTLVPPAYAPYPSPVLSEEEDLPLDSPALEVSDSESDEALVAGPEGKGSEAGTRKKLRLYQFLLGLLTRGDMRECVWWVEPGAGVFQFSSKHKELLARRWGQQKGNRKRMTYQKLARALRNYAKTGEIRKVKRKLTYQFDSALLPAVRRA
# ELF1, sequence (P32519 whole entry): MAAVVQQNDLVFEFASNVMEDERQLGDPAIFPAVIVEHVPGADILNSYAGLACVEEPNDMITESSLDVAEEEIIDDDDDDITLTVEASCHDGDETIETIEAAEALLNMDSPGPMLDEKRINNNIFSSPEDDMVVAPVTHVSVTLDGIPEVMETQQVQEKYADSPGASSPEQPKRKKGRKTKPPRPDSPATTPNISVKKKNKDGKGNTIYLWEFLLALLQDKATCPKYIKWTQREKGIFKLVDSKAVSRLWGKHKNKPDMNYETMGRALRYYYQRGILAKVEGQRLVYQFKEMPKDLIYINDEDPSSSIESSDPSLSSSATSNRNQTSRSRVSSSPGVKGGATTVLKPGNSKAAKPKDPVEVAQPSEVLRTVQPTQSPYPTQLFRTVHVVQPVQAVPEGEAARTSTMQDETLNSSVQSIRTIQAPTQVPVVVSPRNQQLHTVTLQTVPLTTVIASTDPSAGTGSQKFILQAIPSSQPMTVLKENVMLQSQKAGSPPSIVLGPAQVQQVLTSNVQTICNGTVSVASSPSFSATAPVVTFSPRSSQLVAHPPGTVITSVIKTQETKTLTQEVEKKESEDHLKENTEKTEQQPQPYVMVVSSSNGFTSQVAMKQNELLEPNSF
# CRX, sequence (O43186 whole entry): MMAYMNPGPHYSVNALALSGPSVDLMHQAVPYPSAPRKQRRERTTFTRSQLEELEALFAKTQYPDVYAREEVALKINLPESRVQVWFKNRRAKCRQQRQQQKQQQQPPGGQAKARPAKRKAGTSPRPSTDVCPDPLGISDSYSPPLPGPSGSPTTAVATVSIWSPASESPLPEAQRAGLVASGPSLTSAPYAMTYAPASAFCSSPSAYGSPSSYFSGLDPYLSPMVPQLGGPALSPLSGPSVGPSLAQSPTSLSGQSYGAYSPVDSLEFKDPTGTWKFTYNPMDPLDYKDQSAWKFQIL
sequence,measurement,setting,value
TATGTA,binding signal,FLI1,"1.32 fold enrichment (6-mer frequency, TF over GST control)"
same,binding signal,ELK1,"1.25 fold enrichment (6-mer frequency, TF over GST control)"
same,binding signal,GABPA,"1.29 fold enrichment (6-mer frequency, TF over GST control)"
same,binding signal,ERG,"1.2 fold enrichment (6-mer frequency, TF over GST control)"
same,binding signal,ELF1,"1.29 fold enrichment (6-mer frequency, TF over GST control)"
same,binding signal,EHF,"1.23 fold enrichment (6-mer frequency, TF over GST control)"
same,binding signal,SPI1,"1.3 fold enrichment (6-mer frequency, TF over GST control)"
same,binding signal,SPIB,"1.31 fold enrichment (6-mer frequency, TF over GST control)"
same,binding signal,ELK3,"1.17 fold enrichment (6-mer frequency, TF over GST control)"
same,binding signal,FEV,"1.28 fold enrichment (6-mer frequency, TF over GST control)"
same,binding signal,ETV5,"1.25 fold enrichment (6-mer frequency, TF over GST control)"
same,binding signal,HSF1,"1.28 fold enrichment (6-mer frequency, TF over GST control)"
same,binding signal,SPIC,"1.26 fold enrichment (6-mer frequency, TF over GST control)"
same,binding signal,ELF4,"1.38 fold enrichment (6-mer frequency, TF over GST control)"
same,binding signal,ELK4,"1.39 fold enrichment (6-mer frequency, TF over GST control)"
same,binding signal,ETV2,"1.23 fold enrichment (6-mer frequency, TF over GST control)"
same,binding signal,ELF3,"1.52 fold enrichment (6-mer frequency, TF over GST control)"
same,binding signal,CRX,"1.51 fold enrichment (6-mer frequency, TF over GST control)"
same,binding signal,ETV1,"1.3 fold enrichment (6-mer frequency, TF over GST control)"

# Source: paper PMC7862700, “An all-to-all approach to the identification of sequence-specific readers for epigenetic DNA modifications on cytosine”
